Assay outcomes deposited in PubChem BioAssay by National Center for Advancing Translational Sciences (NCATS).
TDP1 cell CPT = DT40-hTDP1 cell growth loss with CPT; chicken DT40 Tdp1-/-;hTDP1 cells + 20 nM CPT, ATP luminescence, 48 h; Potency, µM (titrated, usually from 46.2 µM), without a hit: at the top dose activity change, negative = growth inhibition, actives largely listed as inhibitors; 420,000 tested, 12% active; also: % is scaled to controls: 0 for no effect and ±100 for the full control effect; nearly all actives have a fitted effect of over 55% in size
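Cell growth measured by CellTiter-Glo luminescence after a minimum 48 h, 37 C compound exposure with 20 nM CPT in Tdp1-knockout DT40 cells stably expressing hTDP1, seeded 400/well; qHTS titration format.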
HepG2 viability = kills HepG2 cells in TGF-b inhibitor counter-screen | Potency, µM (top dose mostly 46.1 µM), inactives show at the top dose activity change, negative = cytotoxicity, hits mostly cytotoxic | 410,000 tested, 0.76% active | HepG2 CAGA-GFP viability, ATP luminescence, 18 h
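HepG2 CAGA-GFP cells (1000/well, DMEM with 1% FBS) received compound, then TGF-beta at 500 pg/mL final, and were incubated 18 hours at 37 degrees C. Viability was read by CellTiter-Glo luminescence. Media-only wells were set as complete cell-killing and DMSO as no toxicity.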
DT40 TDP1 no CPT = qHTS for Inhibitors of human tyrosyl-DNA phosphodiesterase 1 (TDP1): qHTS in cells in absence of CPT. Potency, µM (top dose mostly 46.2 µM), without a hit: top-dose activity change, negative = growth inhibition, usual class: inhibitors. 420,000 tested, 15% active. DT40 Tdp1-/- hTDP1 cells, no CPT, ATP luminescence, 48 h. AID 686978, 2013; also: % is scaled to controls: 0 for no effect and ±100 for the full control effect; nearly all actives have a fitted effect of over 55% in size
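Readout: luminescence from CellTiter-Glo after 30 min in the dark at RT. Cells: DT40 Tdp1-/- with stable hTDP1, 400/well. Exposure: compounds alone, ≥48 hr, 37 °C.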
S2 tox = viability counter-screen for ATXN expression inhibitors; S2 cells (HEK-293 line with an ATXN2-luciferase reporter) viability, CellTiter-Fluor protease fluorescence, 24 h; Potency, µM (top dose mostly 56.7 µM), hits mostly cytotoxic; 400,000 tested, 0.49% active; AID 651635; also: nearly all actives have a fitted effect of over 40% in size
ATXN2 expr inh = ATXN2 expression inhibition. HEK-293 ATXN2-luciferase reporter, luminescence, 24 h. Potency, µM (titrated, usually from 57 µM), inactives show at the highest dose activity change, negative = inhibition, actives largely listed as inhibitors. 360,000 tested, 0.72% active. AID 1745845; also: % is scaled to controls: 0 for no effect and ±100 for the full control effect; nearly all actives have a fitted effect of over 55% in size
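ATXN2-luciferase reporter cells (luciferase flanked by upstream and downstream ATXN2 gene portions) were treated 24 h at 37 °C with compounds at up to 57 uM. SteadyGlo luminescence gave expression; GF-AFC fluorescence gave viability.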
TGFb inhibitor = inhibitors of TGF-b signaling; HepG2 CAGA-GFP TGF-b/SMAD3 reporter, GFP fluorescence, 18 h; TGF-beta stimulated, 500 pg/mL final; Potency, µM (top dose mostly 46.1 µM), for the others: top-dose activity, negative = inhibition, actives largely listed as inhibitors; 410,000 tested, 1.2% active; AID 588855; also: % is scaled to controls: 0 for no effect and ±100 for the full control effect; nearly all actives have a fitted effect of over 65% in size
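HEPG2 CAGA-GFP reporter cells (1000/well, DMEM with 1% FBS) received compounds, then recombinant TGF-beta at 500 pg/mL final for 18 hours at 37 degrees C. Per-cell GFP summed per well was normalised to unstimulated and stimulated DMSO controls before curve fitting.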
Numbers without * were called inactive; i = inactive; ? = inconclusive; . = no result given. The list is not random: actives were taken first. Their share in the collection is about 17%. Calls follow the shape of the dose curve; as a rule, active = well fitted curve in the direction sought with a large enough effect; inconclusive = small, poorly fitted or top-dose-only effect, or another doubt; inactive = no such curve, though single readings can be large; an effect the other way counts as inactive or inconclusive. Potency is read from the fitted curve at half-maximal effect.

SMILES	TDP1 cell CPT	HepG2 viability	DT40 TDP1 no CPT	S2 tox	ATXN2 expr inh	TGFb inhibitor
COc1ccc(-c2nn3c(-c4cc(-c5ccccc5)n[nH]4)nnc3s2)cc1	3.5µM*	-14%	2.8µM*	.	.	-7%
COc1ccc(Cl)cc1C=CC=Nc1ccccc1O	23µM*	-91%	18µM*	i	3%	?
Cn1cc(/C=C2\SC(=O)N(c3ccc(O)cc3)C2=O)c2ccccc21	?	-31%	16µM*	?	5%	?
COc1cccc(C2c3[nH]c4ccccc4c3CCN2C(=O)c2ccccc2F)c1OC (centres undefined)	?	7%	-97%	?	.	?
CCOC(=O)c1c(C)[nH]c(C)c1C(=O)COC(=O)/C=C/c1ccco1	-11%	5%	-19%	i	-1%	4%
O=C(c1cc(C(F)(F)F)cc(C(F)(F)F)c1)N1CCC2(CC1)CCN(c1ccccc1)CC2	6%	.	-10%	.	.	.
COc1ccc(C(=O)NNc2ncnc3c2cnn3-c2ccccc2)cc1	-15%	-16%	-1%	i	-9%	-10%
CC(=O)Nc1ccc(Nc2ncnc3c2cnn3C)cc1	16µM*	9%	?	i	12%	16%
COc1ccc2nc(-n3c(O)c(C4=c5ccccc5=NC4=O)[nH]c3=S)sc2c1	?	-24%	23µM*	i	-4%	-16%
Cc1ccc(-n2[nH]c(C)c(C=Nc3ccc4[nH]c(=O)[nH]c4c3)c2=O)cc1C	?	-84%	21µM*	i	1%	-6%
CC1CCCN(c2cc3c(cc2F)c(=O)c(S(=O)(=O)c2cccc(Cl)c2)cn3C)C1 (centres undefined)	?	6%	23µM*	.	.	9%
COc1cccc(CNC(=O)c2ccc(-n3c(C)cc4c3CCCC4)cc2)c1	-83%	-11%	16µM*	i	?	22%
Cc1ccc(NC(NC(=O)Cc2ccccc2)C(Cl)(Cl)Cl)cc1 (centres undefined)	?	-1%	?	i	-2%	-19%
C/C(CC(=O)Nc1cc(C)ccn1)=N\NC(=O)c1cccc(C)c1O	-4%	-29%	?	?	-17%	?
O=C(NC(=S)Nc1nc2ccc(F)cc2s1)c1ccco1	4.1µM*	14%	2.9µM*	i	20%	-4%
NS(=O)(=O)c1ccc(CCNC(=O)COC(=O)C2CCN(c3ccc(C(F)(F)F)cn3)CC2)cc1	-31%	-3%	-12%	i	9%	-4%
CC1CCC(C(C)C)C2=C1C(C#N)(C#N)C(C#N)(C#N)C(c1ccccc1)N2 (centres undefined)	?	-40%	18µM*	i	1%	?
CN1CCc2c(sc(NC(=O)CSc3ccc(F)cc3)c2-c2nc3ccccc3s2)C1	?	-30%	16µM*	.	.	197%
COc1ccc(-c2cn3c(C)c(C(=O)N4CCN(c5ccccc5F)CC4)sc3n2)cc1	23µM*	-32%	18µM*	?	-33%	?
CCCc1n[nH]c(=O)c2c1nnn2Cc1ccccc1F	1%	-4%	-6%	i	3%	7%
Cc1cccc(N(CC(=O)NCCc2ccccc2)C(=O)c2csnn2)c1	-15%	6%	-15%	i	38%	0%
COc1cccc(CC(=O)Nc2ccc(-c3nc4ccccc4s3)cc2Cl)c1	-22%	-6%	?	i	12%	1%
O=C(Nc1ccc(N2CCOCC2)c(Cl)c1)c1cc2ccccc2o1	15µM*	12%	21µM*	.	?	0%
COc1ccc(COc2cc(-c3cccc(OC)c3)nc3ccc(NC(=O)c4ccc(Cl)cc4)cc23)cc1	?	0%	16µM*	?	-19%	-3%
Cc1ccc(O)c(-c2cc(C(F)(F)C(F)F)[nH]n2)c1	?	-17%	16µM*	i	15%	?
SMILES	TDP1 cell CPT	HepG2 viability	DT40 TDP1 no CPT	S2 tox	ATXN2 expr inh	TGFb inhibitor
CC1C/C(=N/Nc2nc3ccccc3[nH]2)CC(C)(C)C1 (centres undefined)	21µM*	-30%	?	i	-18%	?
C/C(=N\NC(=O)c1c(C)nc2ccccn12)c1ccccc1F	-23%	6%	-11%	i	2%	5%
COc1cc(/C=C/c2ccc3ccccc3n2)cc(OC)c1OC	0.16µM*	-27%	0.071µM*	.	.	-13%
CC(=O)Nc1sc2c(c1C#N)CCC(C)C2 (centres undefined)	26%	-25%	?	i	38%	-30%
O=C(c1ccc(Cl)c(S(=O)(=O)N2CCOCC2)c1)N1CCCCC1	-4%	-7%	-6%	i	21%	-2%
CCOc1cc(CN2CCN(c3ccc(C(C)=O)cc3)CC2)ccc1OC	?	0%	?	i	0%	?
COc1ccc(-n2nnnc2-c2cccc(OC)c2)cc1	0.82µM*	-3%	0.58µM*	?	4%	-22%
CCOc1cc(CNc2ccc3c(c2)OCCO3)cc(Br)c1OC	0.52µM*	-17%	1.2µM*	?	23%	?
Cc1cccc(N(C)C(=O)CN(C)S(=O)(=O)c2ccc3[nH]c4c(c3c2)CCCC4)c1	23µM*	-24%	?	?	0%	?
CCCCn1c(NCc2cc(C)ccc2O)nc2ccccc21	-1%	-24%	-29%	i	.	?
Cc1csc(SCC(=O)NCC2Cc3cc(-c4cncnc4)ccc3O2)n1 (centres undefined)	2%	.	-18%	i	.	.
COc1ccc(NC(=O)CN(C)C(=O)c2cc(-c3cccs3)nn2-c2ccccc2)cc1	?	-7%	15µM*	i	-9%	0%
CCOC(=O)c1c(C)c(C(=O)Nc2ccc(N(C)C)cc2)c(C)n1CC	7.3µM*	2%	4.6µM*	i	54%	-19%
C[C@@H](C[C@@H](O)[C@H](O)C(C)(C)O)[C@@H]1CC[C@]2(C)C3=CC[C@H]4C(C)(C)C(=O)CC[C@]4(C)[C@H]3CC[C@@]12C	7.3µM*	11µM*	6.5µM*	.	?	11µM*
CCN(CCn1cccn1)C(=O)c1ccc2nc(Cc3ccc(OC)cc3)oc2c1	?	8%	?	i	5%	6%
